# Assay outcomes (PubChem BioAssay)
# ClpP mod: qHTS Assay for Activators of ClpP; ATP-dependent Clp protease proteolytic subunit (Bacillus subtilis (strain 168)), P80244; 1.9% of 340,000 active; Potency, µM (doses to about 57.5 µM), for inactives: top-dose activity change, negative = active; purified B. subtilis ClpP, FRET peptide cleavage, 20 min; active = well fitted falling curve with a large enough effect; inconclusive = small, poorly fitted or top-dose-only effect; inactive = no such curve, though single readings can be large or run the other way; also: the source files actives as falling curves though it sought activators and does not explain the sign; nearly all actives have a fitted effect of over 65% in size
# Target sequence (P80244 whole entry, looked up): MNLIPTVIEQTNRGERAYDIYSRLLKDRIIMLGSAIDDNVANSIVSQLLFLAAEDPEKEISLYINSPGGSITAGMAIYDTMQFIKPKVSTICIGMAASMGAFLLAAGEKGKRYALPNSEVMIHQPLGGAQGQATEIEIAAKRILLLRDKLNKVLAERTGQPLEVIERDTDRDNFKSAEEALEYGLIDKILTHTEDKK
#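 Purified B. subtilis ClpP, 10 microg/mL final in Tris/HCl pH8 with KCl, BSA, glycerol and Tween-20, cleaved an Abz/nitrotyrosine-quenched decapeptide. Fluorescence (ex 320, em 430) was read at 0 and 20 min at room temperature. Delta was normalized to 5.8 microM ADEP and DMSO/no-enzyme controls.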
# TDP1 block: qHTS Assay for Inhibitors of Tyrosyl-DNA Phosphodiesterase (TDP1); recombinant TDP1, AlphaScreen DNA substrate cleavage; 0.28% of 350,000 active; Potency, µM (doses to about 130 µM), without a hit: at the highest dose activity change, negative = inhibition, usual class: inhibitors; also: % is scaled to controls: 0 for no effect and ±100 for the full control effect; nearly all actives have a fitted effect of over 40% in size
#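 Compounds were preincubated with Tdp1 (1 nM final) for 15 min at room temperature before substrate (15 nM final) started a 5 min reaction; beads (10 ug/ml final) were then added for 10 min before AlphaScreen detection.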
# TDP1 cell noCPT: qHTS for Inhibitors of human tyrosyl-DNA phosphodiesterase 1 (TDP1): qHTS in cells in absence of CPT; 15% of 420,000 active; Potency, µM (highest dose often 46.2 µM), for inactives: at the highest dose activity change, negative = growth inhibition, most hits filed as inhibitors; DT40 Tdp1-/- hTDP1 cells, no CPT, ATP luminescence, 48 h; also: % is scaled to controls: 0 for no effect and ±100 for the full control effect; nearly all actives have a fitted effect of over 55% in size
#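 Cells were dispensed at 400 per well, compounds added by pin tool, plates incubated ≥48 hr at 37 °C, then CellTiter-Glo added for 30 min at room temperature before luminescence reading. Line: DT40 Tdp1-/- complemented with hTDP1; camptothecin omitted.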
# DT40 TDP1 CPT: qHTS for Inhibitors of human tyrosyl-DNA phosphodiesterase 1 (TDP1): qHTS in cells in presence of CPT; chicken DT40 Tdp1-/-;hTDP1 cells + 20 nM CPT, ATP luminescence, 48 h; Potency, µM (series often up to 46.2 µM), without a hit: top-dose activity change, negative = growth inhibition, actives largely listed as inhibitors; 12% of 420,000 active; AID 686979, 2013; also: % is scaled to controls: 0 for no effect and ±100 for the full control effect; nearly all actives have a fitted effect of over 55% in size
#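 Chicken DT40 Tdp1-/- cells stably complemented with human TDP1 were seeded at 400 cells/well in medium containing 20 nM camptothecin, exposed to pin-transferred compounds, and grown at 37 °C for at least 48 hr. Viability was read as ATP luminescence.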
# Starred values were filed as active, the others as inactive; ? = inconclusive; nt = no result shown; ! = not active in a repeat; [ ] = dose if it differs, or a comment. Compounds with a hit are over-represented: about 17% of the library has one in this group of screens. Unless noted, calls follow the shape of the dose curve; as a rule, active = well fitted curve in the direction sought with a large enough effect; inconclusive = small, poorly fitted or top-dose-only effect, or another doubt; inactive = no such curve, though single readings can be large; an effect the other way counts as inactive or inconclusive. Potency is read from the fitted curve at half-maximal effect.
SMILES,ClpP mod,TDP1 block,TDP1 cell noCPT,DT40 TDP1 CPT
CCCN(C(=O)Cn1nc(Cc2ccncc2)c2ccccc2c1=O)c1ccccc1C,-5.0%,1.3%,?,?
CC(C)c1cc(/C=C(\C#N)C(=O)NCCCc2ccccc2)cc(C(C)C)c1O,nt,11.0%,20.6µM*,20.6µM*
O=C(Nc1ccc(Cl)cc1)C1Cc2c(-c3cccc(F)c3)ccnc2O1 (stereo not given),-4.6%,nt,18.4µM*,?
O=C(c1cc(C(F)(F)F)cc(C(F)(F)F)c1)N1CCC2(CC1)CCN(c1ccccn1)CC2,nt,nt,20.6µM*,20.6µM*
O=C(CSc1cn(CCNC(=O)c2cccc(C(F)(F)F)c2)c2ccccc12)Nc1ccc2c(c1)OCCO2,-1.3%,5.8%,?,23.1µM*
Cc1cncc(NCc2cccc(Cl)c2)n1,5.6%,nt,-25.3%,-18.7%
CC1=C(C(=O)OCC2CCCCC2)C(c2ccc(Cl)cc2)CC(=O)N1 (stereo not given),-1.1%,-4.3%[12.3 µM],?,?
CC(=O)C1=C(C)NC(SCC(=O)c2ccccc2)=C(C#N)C1CC(C)C (stereo not given),-0.3%,0.5%,16.4µM*,?
CCC(CC)C(=O)N(C)c1c(C)nc2c(OCc3ccccc3C)cccn12,0.1%,nt,7.31µM*,6.51µM*
COc1ccccc1C(=O)Nc1cccc(C(=O)c2ccccc2)c1,-0.9%,0.5%,?,?
O=C(Nc1cccc(-c2cnc3ccccc3n2)c1)c1ccc(Cl)cc1,0.3%,1.9%,-12.1%,-24.1%
O=C(/C=C/c1ccccc1F)c1cccc([N+](=O)[O-])c1,3.1%,3.8%,20.6µM*,?
CC1CC2C(C(O)C[C@]3(C)C2CC[C@]3(O)C(=O)CO)[C@]2(C)C=CC(=O)C=C12 (stereo not given in full),nt,9.6%[56.1 µM],-0.4%,-24.0%
CC(C)CC1C(=O)N(Cc2cn(CCC3OCCCO3)nn2)CCS(=O)(=O)N1Cc1ccc(-c2ccc(Cl)nc2)cc1 (stereo not given),-4.7%,nt,20.6µM*,?
COC(=O)c1c(-c2c(Cl)cccc2Cl)noc1NC(=O)NN1CCOCC1,nt,8.9%,-19.2%,-8.2%
Cc1ccccc1NC(=O)CN1C(=O)S/C(=C\c2ccc(-c3cc(C(=O)O)ccc3C)o2)C1=O,nt,nt,-27.1%,-2.0%
Cc1cc(Nc2cccc(Cl)c2)nc(NCc2ccccc2)n1,?,9.1%,3.66µM*,5.8µM*
CN(C)C(=O)CCc1ccc2c3c([nH]c2c1)[C@]1(C)[C@@H](C(=O)N2CCOCC2)C[C@H](CC(=O)NCC24CC5CC(CC(C5)C2)C4)C(=O)N1CC3,-2.8%,0.7%[56.1 µM],?,14.6µM*
COC(=O)C1=C(C)N(Cc2ccccc2)C(=NCCCCO)N[C@H]1CCc1ccccc1,-5.3%,nt,16.4µM*,?
COc1cccc(NC(=O)Cn2c(=O)n(Cc3ccccc3)c(=O)c3c2c2cc(C)ccc2n3C)c1,4.3%,2.8%,3.66µM*,?
CCN(C[C@H]1N[C@@](C)(C(=O)OC)[C@H]2C(=O)N(Cc3ccccc3)C(=O)[C@@H]12)C(=O)Nc1ccc(F)cc1,-2.0%,0.3%,-4.9%,9.0%
Cc1cccc(-c2nnc(SC(C)C(=O)N3CCOCC3)o2)c1 (stereo not given),1.4%,0.2%,2.9%,3.1%
CC(C)Cn1c(N)c(C(=O)COC(=O)c2c(O)c(Cl)cc(Cl)c2Cl)c(=O)n(C)c1=O,-2.4%,-0.5%,17.7%,5.4%
CN1CCC(=NNC(=O)C(=O)NC2CCCC2)CC1,31.6µM*,3.3%,-6.0%,7.7%
CCCNC(=O)CNC(=O)c1ccccc1OCC(=O)Nc1ccc(Br)cc1,-0.3%,nt,?,-2.9%
SMILES,ClpP mod,TDP1 block,TDP1 cell noCPT,DT40 TDP1 CPT
Cc1ccc2nc(Cl)c3nnnn3c2c1,nt,7.9%,2.59µM*,1.84µM*
C=CCN1CCN(C(=O)c2cc3c(s2)CCC(CC)C3)CC1 (stereo not given),-0.6%,3.2%,16.4µM*,?
CC(C)C(=O)N1CCN(c2ccc(NC(=O)c3cccs3)cc2Cl)CC1,-1.4%,4.8%,13µM*,23.1µM*
O=C1[C@H]2[C@H]3[C@H](O)[C@H](O)C/C(=N/OCc4ccccc4)[C@@H]3CC[C@@H]2C(=O)N1Cc1ccccc1,nt,7.9%[21 µM],nt,nt
CCOc1cc(C(=O)N2CCC(CC3CC(c4ccccc4)=NO3)(C(=O)NCc3ccc(OC)cc3)CC2)cc(OCC)c1OCC (stereo not given),-2.8%,nt,16.4µM*,?
CC(=O)Nc1ccn(C2CC3OCC(NC(=O)C(Cc4ccccc4)NC(=O)OC(C)(C)C)C3O2)c(=O)n1 (stereo not given),nt,-1.5%,nt,nt
Cc1c(Cl)cccc1NC(=S)N1CCN(S(=O)(=O)c2cccs2)CC1,-1.4%,0.0%,-1.3%,-1.7%
C#CCN(C[C@H]1[C@H](OC(=O)Nc2c(C)noc2C)[C@H](OC(=O)Nc2c(C)noc2C)C[C@@H](C(=O)OC)[C@H]1C(=O)OC)S(=O)(=O)c1ccc(C)cc1,-3.0%,nt,14.6µM*,20.6µM*
COc1ccc(C(C)=O)cc1CSc1ccc(S(=O)(=O)N2CCCCC2)cn1,0.6%,-3.2%[56.1 µM],16.4µM*,?
CCOC(=O)N1CCN(C(=O)CNC(=O)c2nn(-c3ccc(OC)cc3OC)c(=O)c3ccccc23)CC1,nt,4.1%,-17.3%,-8.3%
O=C(Nc1cccc([N+](=O)[O-])c1)c1ccc([N+](=O)[O-])o1,-1.3%,nt,3.66µM*,1.84µM*
CCOC(=O)c1cc2c(=O)n3ccccc3nc2n(CCOC)c1=NC(=O)c1ccncc1,12.6µM*,4.5%,?,?
Cn1cnc([N+](=O)[O-])c1S(=O)(=O)Oc1ccccc1,nt,nt,1.03µM*,0.651µM*
Cc1ccc(N2C(=O)c3ccccc3C2=O)nc1,-3.7%,nt,-10.1%,-5.1%
Cc1cc(NCCCN(C)C)n2c(nc3ccccc32)c1C#N,0.6%,nt,?,-21.8%
Cc1cc(C)c(S(=O)(=O)NCCc2cc3c(C)ccc(C)c3[nH]c2=O)c(C)c1,-2.3%,2.5%,3.66µM*,7.31µM*
CCOc1ccc(-n2c(=O)c3c(C)c(C(=O)N(C)C)sc3n(CC(=O)Nc3c(C)cc(C)cc3C)c2=O)cc1,-2.1%,-1.5%,-17.8%,-29.2%
COC(=O)[C@]1(Cc2ccccc2)N[C@H](c2ccc(-c3ccccc3)cc2)[C@@H]2C(=O)N(C)C(=O)[C@@H]21,-22.2%,0.8%,?,?
CCCN1CCN(C(=O)CN2C(=O)COc3ccc(S(=O)(=O)N(CC)CC)cc32)CC1,-1.5%,0.9%,16.3%,-15.1%
CCS(=O)(=O)N1Cc2ccccc2CC1C(=O)Nc1nc2c(C)cccc2s1 (stereo not given),-8.3%,7.1%,25.9µM*,-25.0%
Cc1cc2c(Nc3cccc(O)c3)ncnc2s1,-0.6%,nt,?,?
O=C(NNc1cc(Br)c(O)c(Br)c1)c1ccccc1,nt,5.0%,18.4µM*,?
CCOC(=O)c1ccc(NC(=O)c2ccccc2N(C)S(=O)(=O)c2ccccc2)cc1,-17.9%,5.3%,?,18.4µM*
O=C(CCC(=O)Nc1ccc(Br)cc1)N/N=C/c1ccccc1O,nt,nt,6.51µM*,?
CC(C)NC(=O)C1CCN(C(=O)N2CC(C)Oc3ccccc32)CC1 (stereo not given),4.5%,-5.2%,-8.1%,9.9%
